# Reference: the supplement of paper PMC13380429
# System: Vero E6 infected with SARS-CoV-2
# Test: inhibition of SARS-CoV-2 cytopathic effect; higher = more antiviral protection, active = above 15
# Conditions: 8.33 nM; 48 h
row,Structure (SMILES),inhibition of SARS-CoV-2 cytopathic effect
1,COc1cn(-c2ccc(-n3cccn3)cc2F)nc(-c2ccnn2-c2ccccc2)c1=O,3.16% (inactive)
2,O=C(O)c1ccc2nc(-c3cc(Cl)cc(Cl)c3)oc2c1 [tafamidis-meglumine],-0.38% (inactive)
3,CC(C)NC[C@@H](O)COc1ccccc1-n1cccc1 (racemic) [isamoltane],-0.83% (inactive)
4,O=c1ccc2ccc(OCCCCN3CCN(c4cccc5sccc45)CC3)cc2[nH]1 [brexpiprazole],2.4% (inactive)
5,COC(=O)Nc1nc2cc(C(=O)c3ccc(F)cc3)ccc2[nH]1 [flubendazole],0.53% (inactive)
6,CC1CCN(C(c2ccc(F)cc2)c2ccc(C(C)C(=O)O)cc2-c2ccc(C(F)(F)F)cc2)CC1 (stereo not given),-0.54% (inactive)
7,O=C(O)c1c(Sc2ccccc2)c2cc(Cl)ccc2n1Cc1ccc(Cl)cc1,-0.87% (inactive)
8,O=C(COP(=O)(O)O)[C@@H](O)[C@H](O)[C@H](O)COP(=O)(O)O [fosfructose],-3.73% (inactive)
9,COc1cc(-n2cnc3cc(-c4ccc(Cl)cc4)sc3c2=O)ccc1OCCN1CCCC1,0.96% (inactive)
10,CN(C)Cc1ccc(S(=O)(=O)n2ccc(/C=C/C(=O)NO)c2)cc1 [resminostat],-2.34% (inactive)
11,CN=C(N)NCCC[C@H](N)C(=O)O [L-monomethylarginine],-1.38% (inactive)
12,c1ccc(-c2ccc(C(c3ccccc3)n3ccnc3)cc2)cc1 (stereo not given) [bifonazole],3.28% (inactive)
13,CC/C=C\C/C=C\C/C=C\C/C=C\C/C=C\C/C=C\CCC(=O)OCC [doconexent-ethyl-ester],0.01% (inactive)
14,O=S(=O)(c1cccc2cnccc12)N1CCCNCC1 [fasudil],-3.05% (inactive)
15,CN1C(=O)C[C@@H](C(=O)N[C@@H](Cc2c[nH]cn2)C(=O)N2CCC[C@H]2C(N)=O)NC1=O [taltirelin],3.69% (inactive)
16,CCC1(CC)C(=O)C=CNC1=O [pyrithyldione],0.58% (inactive)
17,O=c1c(-c2ccc(O)cc2)coc2cc(O)cc(O)c12 [genistein],1.66% (inactive)
18,COc1cc(Br)c(S(=O)(=O)Nc2ccc(Cl)c(O[C@@H]3CCN(C)C3)c2)cc1OC,1.7% (inactive)

row,Structure (SMILES),inhibition of SARS-CoV-2 cytopathic effect
1,CCCSc1ccc2[nH]c(NC(=O)OC)nc2c1 [albendazole],-0.38% (inactive)
2,N#C/C(=C\c1ccc(O)c(O)c1)C(=O)NCCCc1ccccc1,-2.1% (inactive)
3,CCOC(=O)c1ccc(N(C)c2csc(-c3ccccc3)n2)cc1 [neuropathiazol],1.78% (inactive)
4,CC(C)NC(=N)NC(=N)Nc1ccc(Cl)cc1 [proguanil],0.28% (inactive)
5,c1ccc2c(Oc3nc(Nc4ccc(N5CCOCC5)cc4)c4ncn(C5CCCCC5)c4n3)cccc2c1 [purmorphamine],1.18% (inactive)
6,O=C1NCN(c2ccccc2)C12CCN(CCCC(c1ccc(F)cc1)c1ccc(F)cc1)CC2 [fluspirilene],-2.06% (inactive)
7,CC(C)Oc1ccc2c(=O)c3cc(C(=O)O)ccc3oc2c1,-1.43% (inactive)
8,COc1ccc(-c2nc(-c3ccc(-c4cccc(Cl)c4)o3)[nH]c2-c2ccc(OC)cc2)cc1 [neurodazine],-0.31% (inactive)
9,C[C@@H](N)c1ccc(C(=O)Nc2ccnc3[nH]ccc23)cc1,-1.06% (inactive)
10,CC1CCN(CCCC(=O)c2ccc(F)cc2)CC1 [melperone],-0.88% (inactive)
11,C1CCN2C[C@@H]3C[C@@H](CN4CCCC[C@@H]34)[C@H]2C1 [sparteine-sulfate],4.17% (inactive)
12,Oc1c(I)cc(I)c(O)c1I [riodoxol],0.37% (inactive)
13,Nc1ccc(S(=O)(=O)c2ccc(N)cc2)cc1 [dapsone],2.16% (inactive)
14,CCCCC/C=C\C/C=C\C/C=C\C/C=C\CCCC(=O)Nc1ccc(O)cc1,-1.32% (inactive)
15,Cc1ccc(-c2cc(C(F)(F)F)nn2-c2ccc(S(N)(=O)=O)cc2)cc1 [celecoxib],1.32% (inactive)
16,C=CC(=O)O [acrylate],-3.42% (inactive)
17,CCOC(=O)c1c(C)n(C)c2ccc(O)cc12 [mecarbinate],-1.26% (inactive)

# Same assay, conditions: 100 nM; 48 h
row,Structure (SMILES),inhibition of SARS-CoV-2 cytopathic effect
1,O=Nc1c(-c2c(O)[nH]c3cc(Br)ccc23)[nH]c2ccccc12 [GSK-3-inhibitor-IX],1.64% (inactive)
2,O=c1[nH]c2ccccc2c(=O)n1CCCN1CCN(c2ccccc2)CC1 [pelanserin],-0.08% (inactive)
3,C[C@]12C=CC(=O)C=C1CC[C@@H]1[C@@H]2[C@@H](O)C[C@@]2(C)[C@H]1CC[C@]2(O)C(=O)COC(=O)CCC(=O)O [prednisolone-hemisuccinate],3.44% (inactive)
4,CC(O)(P(=O)(O)O)P(=O)(O)O [etidronic-acid],-1.2% (inactive)
5,COC(=O)[C@@]12OC[C@]34[C@H]([C@@H](O)[C@@H]1O)[C@@]1(C)CC(=O)C(O)=C(C)[C@@H]1C[C@H]3OC(=O)[C@H](OC(=O)/C=C(\C)C(C)C)[C@@H]24 [bruceantin],26.8% (active)
6,COc1cn(-c2ccc(-n3cccn3)cc2F)nc(-c2ccnn2-c2ccccc2)c1=O,0.79% (inactive)
7,O=C(O)c1ccc2nc(-c3cc(Cl)cc(Cl)c3)oc2c1 [tafamidis-meglumine],-1.04% (inactive)
8,CC(C)NC[C@@H](O)COc1ccccc1-n1cccc1 (racemic) [isamoltane],1.76% (inactive)
9,O=c1ccc2ccc(OCCCCN3CCN(c4cccc5sccc45)CC3)cc2[nH]1 [brexpiprazole],2.49% (inactive)
10,COC(=O)Nc1nc2cc(C(=O)c3ccc(F)cc3)ccc2[nH]1 [flubendazole],0.32% (inactive)
11,CC1CCN(C(c2ccc(F)cc2)c2ccc(C(C)C(=O)O)cc2-c2ccc(C(F)(F)F)cc2)CC1 (stereo not given),-0.83% (inactive)
12,O=C(O)c1c(Sc2ccccc2)c2cc(Cl)ccc2n1Cc1ccc(Cl)cc1,-0.5% (inactive)
13,O=C(COP(=O)(O)O)[C@@H](O)[C@H](O)[C@H](O)COP(=O)(O)O [fosfructose],-0.5% (inactive)
14,COc1cc(-n2cnc3cc(-c4ccc(Cl)cc4)sc3c2=O)ccc1OCCN1CCCC1,0.81% (inactive)
15,CN(C)Cc1ccc(S(=O)(=O)n2ccc(/C=C/C(=O)NO)c2)cc1 [resminostat],-0.22% (inactive)
16,CN=C(N)NCCC[C@H](N)C(=O)O [L-monomethylarginine],0.7% (inactive)
17,c1ccc(-c2ccc(C(c3ccccc3)n3ccnc3)cc2)cc1 (stereo not given) [bifonazole],4.39% (inactive)
18,CC/C=C\C/C=C\C/C=C\C/C=C\C/C=C\C/C=C\CCC(=O)OCC [doconexent-ethyl-ester],0.45% (inactive)
19,O=S(=O)(c1cccc2cnccc12)N1CCCNCC1 [fasudil],-2.08% (inactive)
20,CN1C(=O)C[C@@H](C(=O)N[C@@H](Cc2c[nH]cn2)C(=O)N2CCC[C@H]2C(N)=O)NC1=O [taltirelin],3% (inactive)

row,Structure (SMILES),inhibition of SARS-CoV-2 cytopathic effect
1,CCC1(CC)C(=O)C=CNC1=O [pyrithyldione],-3.23% (inactive)
2,O=c1c(-c2ccc(O)cc2)coc2cc(O)cc(O)c12 [genistein],2.02% (inactive)
3,COc1cc(Br)c(S(=O)(=O)Nc2ccc(Cl)c(O[C@@H]3CCN(C)C3)c2)cc1OC,-0.06% (inactive)
4,CCCSc1ccc2[nH]c(NC(=O)OC)nc2c1 [albendazole],-0.24% (inactive)
5,N#C/C(=C\c1ccc(O)c(O)c1)C(=O)NCCCc1ccccc1,-0.73% (inactive)
6,CCOC(=O)c1ccc(N(C)c2csc(-c3ccccc3)n2)cc1 [neuropathiazol],0.85% (inactive)
7,CC(C)NC(=N)NC(=N)Nc1ccc(Cl)cc1 [proguanil],-0.95% (inactive)
8,c1ccc2c(Oc3nc(Nc4ccc(N5CCOCC5)cc4)c4ncn(C5CCCCC5)c4n3)cccc2c1 [purmorphamine],0.24% (inactive)
9,O=C1NCN(c2ccccc2)C12CCN(CCCC(c1ccc(F)cc1)c1ccc(F)cc1)CC2 [fluspirilene],-3.28% (inactive)
10,CC(C)Oc1ccc2c(=O)c3cc(C(=O)O)ccc3oc2c1,-1.13% (inactive)
11,COc1ccc(-c2nc(-c3ccc(-c4cccc(Cl)c4)o3)[nH]c2-c2ccc(OC)cc2)cc1 [neurodazine],4.87% (inactive)
12,C[C@@H](N)c1ccc(C(=O)Nc2ccnc3[nH]ccc23)cc1,0.35% (inactive)
13,CC1CCN(CCCC(=O)c2ccc(F)cc2)CC1 [melperone],-1.43% (inactive)
14,C1CCN2C[C@@H]3C[C@@H](CN4CCCC[C@@H]34)[C@H]2C1 [sparteine-sulfate],3.05% (inactive)
15,Oc1c(I)cc(I)c(O)c1I [riodoxol],-0.65% (inactive)
16,Nc1ccc(S(=O)(=O)c2ccc(N)cc2)cc1 [dapsone],0.46% (inactive)
17,CCCCC/C=C\C/C=C\C/C=C\C/C=C\CCCC(=O)Nc1ccc(O)cc1,3.11% (inactive)
18,Cc1ccc(-c2cc(C(F)(F)F)nn2-c2ccc(S(N)(=O)=O)cc2)cc1 [celecoxib],1.91% (inactive)
19,C=CC(=O)O [acrylate],-3.82% (inactive)
20,CCOC(=O)c1c(C)n(C)c2ccc(O)cc12 [mecarbinate],-2.84% (inactive)
